Source: PubChem BioAssay (NCI)
This is part of a sample that, as a whole, favours compounds with a hit. Of some 79,000 tested, about 15% had one in any assay. Active and inactive are the calls of the source. No stated cut-off is given here; in the data, active means growth inhibition above about 70%; inactive means the rest.

Test: NCI Yeast Anticancer Drug Screen. Data for the rad18 strain (AID 177)
Conditions: S. cerevisiae rad18 mutant growth inhibition, hits give high values
Procedure: Growth inhibition of yeast strains with defined genetic alterations is measured as a screen for potential anti-cancer activity. Selected strains with alterations in DNA damage repair or cell cycle control were exposed to compounds and growth inhibition was measured relative to vehicle treated controls. The strain used in this assay is rad18

Measured: growth inhibition

CC1=C(O)C(=O)C=C2C1=CC=C1[C@@]2(C)CCC2(C)[C@@H]3C[C@@H](C)C(=O)C[C@]3(C)CC[C@]12C (stereo not given in full)
active: at 11.0 µM 96% | at 33.0 µM 98% | at 100.0 µM 97%
inactive: at 1.2 µM 9% | at 3.7 µM 28%

Cc1c([N+](=O)[O-])oc2ccc3ccccc3c12
active: at 1.2 µM 95% | at 3.7 µM 96% | at 11.0 µM 96% | at 33.0 µM 95% | at 100.0 µM 94%

COc1cc2ccccc2c2cc([N+](=O)[O-])oc12
active: at 1.2 µM 96% | at 3.7 µM 96% | at 11.0 µM 95% | at 33.0 µM 94% | at 100.0 µM 88%

CCC(=O)OC1CCn2c1nc1c2C(=O)C(C)=C(N2CC2)C1=O (stereo not given)
inactive: at 1.2 µM 60%
active: at 3.7 µM 75% | at 11.0 µM 87% | at 33.0 µM 90% | at 100.0 µM 91%

CC1(C)N=C(N)N=C(N)N1c1cccc(N)c1.[Sn]
inactive: at 1.2 µM -3% | at 3.7 µM 2% | at 11.0 µM 4% | at 33.0 µM 17% | at 100.0 µM 35%

O=[N+]([O-])c1cc(S(=O)(=O)F)ccc1Cl
active: at 33.0 µM 92% | at 100.0 µM 99%
inactive: at 1.2 µM 4% | at 3.7 µM 15% | at 11.0 µM 30%

CC[C@@]1(O)C(=O)OCc2c1cc1n(c2=O)Cc2cc3ccccc3nc2-1
inactive: at 1.2 µM -6% | at 3.7 µM 20%
active: at 11.0 µM 89% | at 33.0 µM 93% | at 100.0 µM 94%

CCC1(O)C(=O)OCc2c1cc1n(c2=O)Cc2c-1nc1ccccc1c2OC (stereo not given)
inactive: at 1.2 µM 1% | at 3.7 µM -4% | at 11.0 µM 5% | at 33.0 µM 1% | at 100.0 µM 1%
